Source: PubChem BioAssay AID1917 (Vanderbilt High Throughput Screening Facility, 2009)
The campaign covered roughly 3,000 compounds. About 1,600 (53%) were called active. Not shown: some 10% with an inconclusive outcome. So high a share suggests a set chosen from earlier hits. Not all results are given here. Values without a mark were called inactive.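 Rule for the calls: active = Flux at 10 µM at least 3 SD below or above vehicle control mean in one or both replicates; inconclusive = no clear call, values can overlap the other calls; inactive = the rest.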

Target: ATP-sensitive inward rectifier potassium channel 1 (Homo sapiens) (UniProt P48048)
Sequence (P48048 whole entry, looked up): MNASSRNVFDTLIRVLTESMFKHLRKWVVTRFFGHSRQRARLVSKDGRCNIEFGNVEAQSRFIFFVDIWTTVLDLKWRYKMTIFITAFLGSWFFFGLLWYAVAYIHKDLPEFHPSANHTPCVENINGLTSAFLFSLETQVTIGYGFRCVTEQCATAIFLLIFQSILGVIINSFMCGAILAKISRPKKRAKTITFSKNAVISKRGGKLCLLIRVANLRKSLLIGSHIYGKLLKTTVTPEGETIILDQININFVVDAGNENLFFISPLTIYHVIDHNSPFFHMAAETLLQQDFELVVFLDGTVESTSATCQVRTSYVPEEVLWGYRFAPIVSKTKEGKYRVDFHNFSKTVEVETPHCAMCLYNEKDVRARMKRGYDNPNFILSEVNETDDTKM
Experiment: retested modulators of human Kir1.1 channel – cell-based, thallium flux, duplicate, resupplied hits, confirmation (AID 1917)
Details: ROMK thallium flux, fluorescence ratio; at 10 µM; active compounds read low

| SMILES | normalized thallium flux (F/F0 slope) |
| --- | --- |
| Cc1cc(C=C2C(=O)NC(=O)NC2=O)c(C)n1-c1ccncc1 | 0.0636 (active) |
| Cc1nc2ccccn2c1P(=S)(N1CCCCC1)N1CCCCC1 | 0.0668 (active) |
| Clc1ccc2nc3c(c(-c4ccccc4)c2c1)CNCC3 | 0.0588 (active) |
| COc1ccccc1N=Nc1c(O)[nH]c(=S)[nH]c1=O | 0.0657 (active) |
| CC1(C)Cc2c(C#N)c(N3CCNCC3)nc(-c3ccco3)c2CS1 | 0.0568 (active) |
| N#Cc1ccc(Cn2cc(C(=O)c3ccco3)c3ccccc32)cc1 | 0.0753 |
| NC(=O)Nc1cccc(C(F)(F)F)c1 | 0.0825 |
| CCCCCCCCCCCCn1ccc(=N)cc1 | 0.0386 (active) |
